RORg inh – blocks mouse ROR gamma transcriptional activity. AID 2551. actives 5.4% (n = 310,000). Potency, µM (highest dose often 53.6 µM), most hits filed as inhibitors. P51450. Drosophila S2 Gal4-RORgamma UAS-luciferase reporter, 20 h; further: nearly all actives have a fitted effect of over 60% in size
Target sequence (P51450 whole entry, looked up, the tested form may be a part): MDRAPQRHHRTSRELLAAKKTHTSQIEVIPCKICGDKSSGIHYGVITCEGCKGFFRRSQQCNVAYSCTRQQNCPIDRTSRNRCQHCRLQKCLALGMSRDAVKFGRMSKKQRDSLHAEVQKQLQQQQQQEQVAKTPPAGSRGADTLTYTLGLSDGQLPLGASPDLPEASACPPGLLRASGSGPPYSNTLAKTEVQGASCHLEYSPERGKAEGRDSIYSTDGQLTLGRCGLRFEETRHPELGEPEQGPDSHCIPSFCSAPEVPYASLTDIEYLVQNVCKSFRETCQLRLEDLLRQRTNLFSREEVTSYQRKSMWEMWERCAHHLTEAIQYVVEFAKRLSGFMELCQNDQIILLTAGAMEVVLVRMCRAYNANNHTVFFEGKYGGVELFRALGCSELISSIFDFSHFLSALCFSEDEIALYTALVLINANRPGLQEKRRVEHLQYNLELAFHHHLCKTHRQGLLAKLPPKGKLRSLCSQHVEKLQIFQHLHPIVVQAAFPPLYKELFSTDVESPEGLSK
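A Gal4/UAS one-hybrid system in insect cells: metallothionein-promoter Gal4–ROR gamma fusion plus Photinus luciferase reporter. Copper sulfate 700 uM final, 20 hr ambient incubation, luminescent detection after 10 min with reagent.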
TDP1 inh – inhibitors of human tyrosyl-DNA phosphodiesterase TDP1; Q9NUW8; recombinant TDP1, AlphaScreen DNA substrate cleavage; Potency, µM (series often up to 130 µM), most hits filed as inhibitors; actives 0.28% (n = 350,000); AID 485290; further: nearly all actives have a fitted effect of over 40% in size
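Recombinant E. coli-expressed Tdp1 (1 nM) preincubated with compound 15 min at RT, then 5'-biotin/3'-phosphotyrosine-FITC DNA substrate (15 nM) added for 5 min. AlphaScreen beads (10 ug/ml) added, 10 min RT; tyrosine-FITC cleavage read as signal loss.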
TDP1 cell CPT – DT40-hTDP1 cell growth loss with CPT; Potency, µM (top dose mostly 46.2 µM), most hits filed as inhibitors; chicken DT40 Tdp1-/-;hTDP1 cells + 20 nM CPT, ATP luminescence, 48 h; actives 12% (n = 420,000); further: nearly all actives have a fitted effect of over 55% in size
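Cell growth measured by CellTiter-Glo luminescence after a minimum 48 h, 37 C compound exposure with 20 nM CPT in Tdp1-knockout DT40 cells stably expressing hTDP1, seeded 400/well; qHTS titration format.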
DT40 TDP1 no CPT – qHTS for Inhibitors of human tyrosyl-DNA phosphodiesterase 1 (TDP1): qHTS in cells in absence of CPT; DT40 Tdp1-/- hTDP1 cells, no CPT, ATP luminescence, 48 h; Potency, µM (titrated, usually from 46.2 µM), usual class: inhibitors; actives 15% (n = 420,000); AID 686978, 2013; further: nearly all actives have a fitted effect of over 55% in size
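Stably hTDP1-transfected Tdp1-null chicken DT40 cells were treated with library compounds minus camptothecin and grown for at least 48 hr at 37 °C, after which cellular ATP was quantified by luminescence.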
Gal4-VP16 FLuc – inhibits Gal4-VP16 luciferase reporter, ROR gamma counter-screen | Drosophila S2 Gal4-VP16 UAS-luciferase, luminescence, 20 h | Potency, µM (doses to about 53.6 µM), most hits filed as inhibitors | actives 3.5% (n = 310,000) | AID 2546;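 further: Gal4-VP16 expression switched on by copper sulfate through the metallothionein promoter; nearly all actives have a fitted effect of over 50% in size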
Numbers stand for hits; n = inactive; u = inconclusive; x = no result given; [ ] = another dose, or the depositor's remark. A selection: hits, their analogues and other compounds. The true share with any hit is near 19%. The call rests on the fitted dose curve; in most records, active means well fitted curve in the direction sought with a large enough effect; inconclusive means small, poorly fitted or top-dose-only effect, or another doubt; inactive means no such curve, though single readings can be large; an effect the other way counts as inactive or inconclusive.

SMILES | RORg inh | TDP1 inh | TDP1 cell CPT | DT40 TDP1 no CPT | Gal4-VP16 FLuc
O=C(Nc1ccc([N+](=O)[O-])cn1)C1CCCCC1 | n | n | n | n | n
O=C(Nc1ccc(F)c(Cl)c1)c1cc(C2CCCCN2C(=O)c2ccc(Cl)cc2)on1 (stereo not drawn) | x | x | 20.6µM | 20.6µM | x
COC(c1ccccc1)c1c(-c2ccccc2)nn(C)c1Cl (stereo not drawn) | n | n | 1.5µM | u | n
O=C(C1CCCN(S(=O)(=O)c2cccs2)C1)N1CCN(c2ccccc2F)CC1 (stereo not drawn) | x | n | 23µM | 15µM | x
c1nc(NCCN2CCOCC2)c2c3c(sc2n1)CCCCC3 | n | n | n | n | n
CC(C)c1onc(C(=O)N2CCCCC2C)c1[N+](=O)[O-] (stereo not drawn) | n | n | n | n | n
CCOC(=O)C1(CCOc2ccccc2)CCN(Cc2cnc(C)s2)CC1 | n | x | u | 21µM | n
Cn1cc(-c2cccc3nncn23)cn1 | x | x | u | n | x
CCC(Sc1ccc2nnc(-c3ccc(F)cc3)n2n1)C(=O)O (stereo not drawn) | n | n | n | u | n
COC(=O)C(C(=O)OC)C(C(C)C)C(C(=O)OC)C(=O)OC | n | n | n | n | n
O=C(CSC(=S)N1CCCC1)Nc1ccc(Br)cc1Cl | x | n | n | u | x
O=C1C2=C(Nc3ccccc3SC2c2ccco2)c2ccccc21 (stereo not drawn) | n | n | n | u | n
CCC1CN(C(=O)N2CCC(C(=O)NCCC3=CCCCC3)CC2)c2cc(C)ccc2O1 (stereo not drawn) | x | n | 15µM | 15µM | x
NC1=CC(=O)c2cccc3cccc1c23 | 11µM | n | x | x | 22µM
COc1ccc(CCNC(=O)c2ccc3c(c2)N(Cc2ccccc2F)C(=O)c2ccccc2S3(=O)=O)cc1OC | x | n | 16.4µM | 10.3µM | x
COc1cc2ccccc2cc1C(=O)N1CCN(c2nc3c(F)cccc3s2)CC1 | x | n | 21µM | 16µM | x
N#CC(C(=O)NCCc1ccccc1)c1nc2ccccc2nc1N1CCOCC1 (stereo not drawn) | n | n | 16.4µM | u | n
Cc1ccc(-c2nnc(SCC(=O)N/N=C/c3ccc(C)s3)n2-c2ccccc2)cc1 | u | n | u | 18µM | u
Cc1c(C(=O)N2CCCCCC2)c(S(=O)(=O)NCc2ccc(Br)cc2)c(C)n1C | x | n | u | u | x
CC1CCCN(C(C(=O)Nc2ccc3c(c2)OCCO3)c2ccccc2)C1 (stereo not drawn) | n | n | n | n | n
NCC12CC3CC(C1)CC(c1ccc(Br)cc1)(C3)C2 | n | x | 21µM | 15µM | n
O=C(COC(=O)c1cncc(Br)c1)NCc1ccco1 | u | 7.08µM | n | n | n
CCN1CCC(N2CCN(c3ccc(Cl)cc3)CC2)CC1 | u | x | n | n | n
CC(C)(C)c1ccc(OCC(=O)NNC(=O)Cc2cccs2)cc1 | n | n | n | n | n
Cc1ccc(S(=O)(=O)N(C)c2ccc(C(=O)NCCc3ccccc3)cc2)cc1 | x | n | u | u | x
SMILES | RORg inh | TDP1 inh | TDP1 cell CPT | DT40 TDP1 no CPT | Gal4-VP16 FLuc
Cc1cc2ccccn2c1C(=O)c1ccc(C#N)cc1 | u | x | u | 23µM | n
CCn1nc(C)c(/C=N/NC(=O)c2ccoc2C)c1C | u | n | n | n | n
C/C(Cn1cnc([N+](=O)[O-])n1)=N\NC(=O)c1ccccc1O | 13µM | n | n | n | u
COc1ccc(-c2nc(Cn3c(SCc4cccc(F)c4)nc4cccnc43)c(C)o2)cc1 | x | n | u | u | x
Cc1ccc2c(c1)[C@H]1[C@H](CO2)[C@H](c2ccccc2)[C@]2(C)C(=O)Nc3ccc(Br)cc3C(=O)N12 | x | n | u | 16µM | x
Cc1ccccc1S(=O)(=O)Cc1ccc(C(=O)N2CCN(c3ccccc3F)CC2)o1 | n | n | u | u | n
COc1cc(C2CC(=O)Nc3c2c(C)nn3-c2nncc(-c3ccccc3)n2)cc(OC)c1OC (stereo not drawn) | x | n | u | n | x
CSc1cccc(NC(=O)CCn2c(=O)c3cccn3c3cccnc32)c1 | u | n | n | n | n
Clc1cccc(Cl)c1Cn1cnc2c(N3CCCCCC3)ncnc21 | n | n | 18µM | 10µM | n
CCN(CC)C(=O)COc1ccc(-c2nnc(Nc3ccc(OC)c(C(=O)NC)c3)c3ccccc23)cc1 | n | n | u | 21µM | n
COc1cccc(C2=Nn3c(nnc3-c3cc(OC)cc(OC)c3)SC2)c1 | n | n | x | x | n
O=C(NC(=S)Nc1ccc(N2CCCCC2)cc1)c1ccco1 | 7.08µM | n | n | n | 20µM
CC(=O)c1ccc(NC(=O)CSc2cn(CC(=O)N3CCCCC3)c3ccccc23)cc1 | x | n | u | 21µM | x
CN(C)c1ccc(C(I)C(I)c2ccnc3ccccc23)cc1 (stereo not drawn) | x | x | 11µM | 10µM | x
Cc1ccc(C2CCN(C(=O)c3cnn(-c4cccc(Cl)c4)c3C3CCN(C(=O)OC(C)(C)C)CC3)C2)cc1 (stereo not drawn) | x | n | 13µM | 7.3µM | x
CCOc1ccc(C(=O)NCCC2=CCCCC2)cc1OCC | n | n | n | n | n
CCn1ccc(C(=O)Nc2ncc(C)s2)n1 | 11µM | n | n | n | u
CN1CCC(N(C)C(=O)NC2CCCCC2)CC1 | n | n | n | n | n
COc1ccc(C2=Nn3c(nnc3-c3cccc(OC)c3OC)SC2)c(OC)c1 | u | n | x | x | 18µM
Cc1ccc([N+](=O)[O-])cc1N/C=C/C(=O)c1ccco1 | u | n | u | 21µM | n
COc1ccc(-c2ccc(CN3C(C)C(=O)N(Cc4cn(CCC5OCCO5)nn4)CCS3(=O)=O)cc2)cc1 (stereo not drawn) | x | x | 9.2µM | 23µM | x
COc1ccc(-c2nc(C(=O)Nc3cccc(C(C)=O)c3)nn2-c2ccccc2Cl)cc1 | x | n | 18.4µM | 16.4µM | x
Cc1cc(-c2nnnn2-c2cc(Cl)cc(Cl)c2)no1 | n | x | n | n | n
COc1cccc(NC(=O)C2CC(=O)N/C(=N/NC(=O)c3ccc(C)cc3)S2)c1 (stereo not drawn) | 6.3µM | n | n | n | 11µM
COC(=O)c1cc(C(=O)c2c(C)cc3ccccn23)cc([N+](=O)[O-])c1 | n | x | 8.2µM | 12µM | n
CC1CCCN(C(=O)C2CCN(c3nc(-c4ccccc4)nc4c3CCC4)CC2)C1 (stereo not drawn) | n | n | u | 23.1µM | n
CC(=O)Nc1cc(Br)ccc1O | n | n | n | n | n
COc1ccc(CCC(=O)N2CCN(c3ccc([N+](=O)[O-])cc3)CC2)cc1OC | n | x | u | 15µM | n
CC1CCCCN1C(=O)CSc1nnc(-c2cccc(Cl)c2)o1 (stereo not drawn) | x | n | 16.4µM | u | x
